DT40 TDP1 CPT: DT40-hTDP1 cell growth loss with CPT. chicken DT40 Tdp1-/-;hTDP1 cells + 20 nM CPT, ATP luminescence, 48 h. Potency, µM (doses to about 46.2 µM), for inactives: at the top dose activity change, negative = growth inhibition, hits mostly inhibitors. hit rate 12% among 420,000. AID 686979; further: potency means the concentration at half of the fitted maximal effect; nearly all actives have a fitted effect of over 55% in size
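Chicken DT40 Tdp1-/- cells complemented with human TDP1, 400 cells/well, exposed to compounds plus 20 nM camptothecin for at least 48 h at 37 C; viability read as ATP content by CellTiter-Glo luminescence.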
DT40 TDP1 no CPT: qHTS for Inhibitors of human tyrosyl-DNA phosphodiesterase 1 (TDP1): qHTS in cells in absence of CPT; AID 686978, 2013; DT40 Tdp1-/- hTDP1 cells, no CPT, ATP luminescence, 48 h; Potency, µM (doses to about 46.2 µM), inactives show at the highest dose activity change, negative = growth inhibition, usual class: inhibitors; hit rate 15% among 420,000; further: potency means the concentration at half of the fitted maximal effect; nearly all actives have a fitted effect of over 55% in size
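DT40 Tdp1-/-;hTDP1 cells, no CPT (DMSO vehicle only), 400 cells/well; compounds pin-transferred; ≥48 hr, 37 °C; CellTiter-Glo 30 min RT dark, luminescence read.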
HT1080 IDH1KD tx: kills HT-1080 cells with IDH1 knockdown; HT-1080 IDH1 knockdown viability, ATP luminescence, 48 h; Potency, µM (doses to about 46.1 µM), inactives show at the top dose activity, negative = toxicity, usual class: cytotoxic; hit rate 2% among 360,000;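 further: potency means the concentration at half of the fitted maximal effect; 0% = DMSO wells and -100% = cell-free medium wells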
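Luminescent ATP read-out (CellTiter-Glo, 10 min at room temperature) after 48 h compound exposure at 37 °C gave viability of IDH1-knockdown HT-1080 cells. Activity was normalised to DMSO and cell-free wells, then fitted as concentration-response curves.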
IL-1B inflam inh: inflammasome signaling inhibition, IL-1 beta readout; THP-1 LPS/ATP IL-1B secretion, AlphaLISA, 16 h; stronger effect = lower value; activity change, % at 57.5 µM; hit rate 4.7% among 360,000; in the data active means activity change below about -50%; inconclusive means mostly about -30% to -49%
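Secreted IL-1B measured by AlphaLISA bead assay after 16 h compound exposure of THP-1 cells; compounds (final up to 57.5 uM) added 1 h before LPS (250 ng/mL) and ATP (1.25 mM) stimulation; lower signal means less secretion.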
HT1080NT lethal: kills 2HG-producing HT-1080-NT fibrosarcoma cells | AID 686970 | Potency, µM (titrated, usually from 46.1 µM), for inactives: top-dose activity, negative = less viability, actives largely listed as cytotoxic | hit rate 1.6% among 360,000 | HT-1080-NT fibrosarcoma viability, CellTiter-Glo ATP luminescence, 48 h;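 further: NT is the 2HG producing partner of a matched IDH1 knockdown line; potency means the concentration at half of the fitted maximal effect; 0% = DMSO-treated cells and -100% = media-only wells without cells; nearly all actives have a fitted effect of over 55% in size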
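Toxicity toward the 2HG-producing NT line was scored as %Activity, normalised to DMSO and no-cell wells, from CellTiter-Glo luminescence after 48 hours' treatment.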
An asterisk follows results filed as active; ? = inconclusive; . = no result shown; [ ] = another dose, or the depositor's remark. A selection: hits, their analogues and other compounds. The true share with any hit is near 19%. Unless noted, the call rests on the fitted dose curve; in most records, active means well fitted curve in the direction sought with a large enough effect; inconclusive means small, poorly fitted or top-dose-only effect, or another doubt; inactive means no such curve, though single readings can be large; an effect the other way counts as inactive or inconclusive. Unless noted, on the % scale 0 is the no-effect control and ±100 the full control effect.

SMILES	DT40 TDP1 CPT	DT40 TDP1 no CPT	HT1080 IDH1KD tx	IL-1B inflam inh	HT1080NT lethal
CCOC(=O)N(C)c1c(CC)nc2c(OCc3ccc(OC(F)F)cc3)cccn12	?	15µM*	2%	-5	-20%
Cc1cccc(C)c1NC(=O)CN1CCN(C(=O)CNC(=O)Cc2cccc3ccccc23)CC1	?	15µM*	3%	3	-16%
O=C1CCC(=O)N1c1ccccc1-c1ccccc1	-4%	5%	7%	6	5%
CCCCOC(=O)n1c(SCC(=O)N(CC)CC)nc2ccccc21	21µM*	?	4%	-20	-4%
COc1cccc(C2C(C(=O)Nc3ccc(Cl)cc3)=C(C)Nc3nc4ccccc4n32)c1OC (centres undefined)	21µM*	?	.	.	.
Cc1ccc(C)c(CN2C[C@H](Sc3nc4ccccc4[nH]3)C[C@H]2C(=O)N2CCCN(C)CC2)c1	19%[9.04 µM]	-10%	.	.	.
CCOC(=O)c1ccc(NC(=O)CC2C(=O)OCCN2CC)cc1 (centres undefined)	21µM*	21µM*	15%	0	23%
Cc1ccc(OCCCn2c(CO)nc3ccccc32)cc1	?	?	-10%	-6	-1%
CC(O)CN1CCN(C(=O)CN2C(=O)NC(c3ccccc3)(c3ccccc3)C2=O)CC1 (centres undefined)	-4%	-9%	1%	7	1%
Cc1c(C)c2c(c(C)c1O)CCC(C)(COc1ccc(CC3SC(=O)NC3=O)cc1)O2 (centres undefined)	13µM*	13µM*	.	.	.
Oc1c(CN2CCOCC2)cc(COCc2ccccc2)c2cccnc12	4.6µM*	4.1µM*	13µM*	19	?
O=C(c1cccc([N+](=O)[O-])c1)N1CCN(c2ccc(Nc3ccccc3)nn2)CC1	?	21µM*	.	.	.
O=C(Oc1ccccc1)N1CCC2(CC1)CCN(c1ccccc1)CC2	?	18µM*	.	.	.
Cc1ccc(C(=O)NCc2ccncc2)cc1S(=O)(=O)N1CCCCC1	?	-18%	3%	0	0%
CC1CC(=O)Nc2ccccc2N1C(=O)CN1CCN(c2ccccc2)CC1 (centres undefined)	8%	-2%	3%	10	2%
CC1CC(=O)Nc2ccccc2N1C(=O)CSc1ccc2ccccc2n1 (centres undefined)	16µM*	?	0%	-9	1%
Cc1cc(C(=O)N/N=C/C(Cl)=C/c2ccccc2)c(C)o1	29µM*	21µM*	-20%	6	-8%
COC(=O)c1ccccc1NC(=O)C1=CC(c2ccc3c(c2)OCO3)=NS(=O)(=O)N1C	2%	-5%	.	.	.
COc1cc(O)c(C(CC(=O)N2CCCC(C)C2)c2cc(OC)c(OC)c(OC)c2)c(OC)c1 (centres undefined)	3%	-7%	3%	24	-3%
COc1ccc(C2=Nc3ccccc3N(C(=O)c3ccc(C(F)(F)F)cc3)C2C(=O)Nc2c(C)cccc2C)cc1 (centres undefined)	?	?	2%	-11	15%
CSc1ccc(CNC(C)(C)CO)cc1	1%	3%	0%	3	11%
O=C(CCS(=O)(=O)c1cc(Br)cc2c1N(C(=O)C1CC1)CC2)NCc1ccccc1Cl	1%	-16%	.	.	.
CCOC(=O)C1=C(C)OC(N)=C(C#N)C1c1cc2c(cc1[N+](=O)[O-])OCO2 (centres undefined)	5%	10%	-11%	-7	-16%
Cn1c(=O)c2cc(C(=O)N3CCN(c4cccc(C(F)(F)F)c4)CC3)sc2c2ccccc21	?	3.7µM*	.	.	.
CC12CCC(C(=O)N(c3ccccn3)c3ccccn3)(OC1=O)C2(C)C (centres undefined)	1%	-18%	6%[9.24 µM]	17	15%
O=C(COc1ccc(C(=O)c2ccccc2)cc1)NCC1CCCCC1	16µM*	16µM*	-15%	-15	-9%
O=C(COc1ccc([N+](=O)[O-])cc1)Nc1ccc(CN2CCOCC2)cc1	?	21µM*	0%	11	0%

High-throughput results (PubChem)
